# Assay outcomes from PubChem BioAssay.
# In the library only some 11% were active in any assay of this set; here they are far more common.
# L3MBTL1 inh – L3MBTL1 (human) inhibition; AlphaScreen L3MBTL1–H3K9me1 peptide binding; Potency, µM (titrated, usually from 57.1 µM), actives largely listed as inhibitors; actives 0.66% (n = 230,000); note: nearly all actives have a fitted effect of over 60% in size
#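 L3MBTL1 50 nM + b-AHA-H3(1-15)K9me1 75 nM, 30 min RT; compound added, 30 min RT; streptavidin donor/Ni-chelate acceptor beads 10 ug/mL each final, 30 min RT dark; AlphaScreen read.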
# JMJD2A Tudor inh – inhibitors of human JMJD2A Tudor domain; Potency, µM (top dose mostly 114 µM), usual class: inhibitors; AlphaScreen JMJD2A-Tudor / H3K4me3 peptide binding; actives 4.4% (n = 390,000); note: nearly all actives have a fitted effect of over 50% in size
# Target sequence (O75164 whole entry, looked up, the tested form may be a part): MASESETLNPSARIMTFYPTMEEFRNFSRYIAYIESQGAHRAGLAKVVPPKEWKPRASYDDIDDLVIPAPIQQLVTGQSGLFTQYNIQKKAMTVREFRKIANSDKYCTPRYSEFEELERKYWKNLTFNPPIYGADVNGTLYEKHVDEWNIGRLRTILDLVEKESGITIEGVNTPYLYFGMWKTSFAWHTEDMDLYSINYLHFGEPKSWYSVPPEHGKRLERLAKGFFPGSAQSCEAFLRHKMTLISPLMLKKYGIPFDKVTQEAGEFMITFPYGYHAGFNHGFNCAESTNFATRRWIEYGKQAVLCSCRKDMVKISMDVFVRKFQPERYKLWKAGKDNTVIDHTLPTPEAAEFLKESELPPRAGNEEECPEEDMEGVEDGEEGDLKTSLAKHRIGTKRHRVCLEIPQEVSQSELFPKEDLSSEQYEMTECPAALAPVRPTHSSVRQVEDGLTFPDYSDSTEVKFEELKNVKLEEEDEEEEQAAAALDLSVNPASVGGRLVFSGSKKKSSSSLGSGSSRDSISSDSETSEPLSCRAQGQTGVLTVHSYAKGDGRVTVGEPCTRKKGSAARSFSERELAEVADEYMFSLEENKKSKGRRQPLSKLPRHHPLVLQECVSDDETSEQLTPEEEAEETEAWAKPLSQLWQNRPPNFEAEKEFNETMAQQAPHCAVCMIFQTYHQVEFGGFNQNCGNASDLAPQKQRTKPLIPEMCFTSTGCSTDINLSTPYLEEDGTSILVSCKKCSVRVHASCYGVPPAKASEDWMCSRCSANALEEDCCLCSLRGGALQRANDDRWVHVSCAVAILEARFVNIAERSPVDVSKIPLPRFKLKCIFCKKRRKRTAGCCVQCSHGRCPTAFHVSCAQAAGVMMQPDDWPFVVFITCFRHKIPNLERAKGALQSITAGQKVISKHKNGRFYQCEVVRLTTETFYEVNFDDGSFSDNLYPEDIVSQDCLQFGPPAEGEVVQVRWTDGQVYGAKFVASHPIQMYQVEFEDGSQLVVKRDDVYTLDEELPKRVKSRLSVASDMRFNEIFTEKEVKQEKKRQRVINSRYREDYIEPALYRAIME
# HP1b chromo inh – HP1-beta chromodomain-methylated histone interaction inhibition. actives 0.56% (n = 390,000). Potency, µM (doses to about 114 µM), actives largely listed as inhibitors. AlphaScreen HP1-beta / biotin-H3K9me3 peptide binding; note: nearly all actives have a fitted effect of over 70% in size
#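 AlphaScreen: HP1-beta (50 nM) preformed 30 min with biotin-H3(1-18)K9me3 peptide (50 nM) in PBS pH 7.4, 0.01% Tween-20. Compound added for 30 min at RT, then streptavidin donor/nickel chelate acceptor beads (10 ug/mL) for 30 min.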
# G9a block – blocks human histone lysine methyltransferase G9a. Q96KQ7. G9a H3K9 monomethylation, AlphaScreen, 2 h. Potency, µM (series often up to 102 µM), usual class: inhibitors. actives 8.8% (n = 350,000); note: nearly all actives have a fitted effect of over 75% in size
#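 Readings reflect AlphaScreen signal from monomethyl-H3K9 antibody detection. HMT at 20 nM; substrate b-H3K9 500 nM; cofactor SAM 20 uM; 2 h RT reaction; compounds tested as titrations in qHTS with 15 min preincubation.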
# PI5P4K alpha inh – blocks human PI5P4K alpha kinase activity | P48426 | PI5P4Kalpha enzyme, ADP-Glo luminescence, 60 min; hits give low values | AID 652105 | max response, % | actives 1.2% (n = 330,000); active = max response of -50% or lower; inconclusive = between -30% and -50%; inactive = -30% or higher; note: value at the top dose of about 77 µM
#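 Quantitative HTS of the MLSMR library against PI5P4Kalpha with substrate. ATP added last at 5 microM final; room temperature, 60 minutes. Remaining ATP depleted, ADP converted and read as luminescence.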
# BAZ2B block – inhibitors of human BAZ2B bromodomain; Potency, µM (top dose mostly 114 µM), actives largely listed as inhibitors; actives 4.4% (n = 360,000); AlphaScreen BAZ2B-H3K14Ac peptide displacement; Q9UIF8; AID 504333; note: nearly all actives have a fitted effect of over 60% in size
#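 AlphaScreen displacement of biotin-H3(5-23)K14Ac peptide (50 nM final) from BAZ2B (50 nM final) in PBS pH 7.4, 0.01% Tween-20; complex preformed 30 min RT, then compounds (top 110 uM) 30 min RT, beads 20 min dark.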
# A number is an active result; - = inactive; ? = inconclusive; . = not tested or not shown; [ ] = remark or other dose. Unless noted, calls come from the whole dose curve; as a rule, active = well fitted inhibition curve with a large enough effect; inconclusive = small, poorly fitted or top-dose-only effect; inactive = no such curve, though single readings can be large or run the other way.
SMILES,L3MBTL1 inh,JMJD2A Tudor inh,HP1b chromo inh,G9a block,PI5P4K alpha inh,BAZ2B block
Nc1nn(-c2ccccc2)nc1C(=O)OCc1c(F)cccc1Cl,.,-,-,-,.,-
CCOC(=O)N1CCN(C(=O)CSc2nnc3[nH]c(=O)c(C)c(C)n23)CC1,-,-,-,14.1µM,-,-
CCc1cc2c(NCc3ccco3)ncnc2s1,-,?,-,44.7µM,-,56.2µM
COc1cc(C(CC(=O)Nc2ccc(Br)cn2)N2Cc3ccccc3C2=O)cc(OC)c1OC (stereo not given),.,-,-,-,.,-
Clc1cccc(CN2CCc3c([nH]c4ccccc34)C2)c1,-,20µM,?,.,-,50µM
CC(=O)N1CCC2(CCN(Cc3cc(C(F)(F)F)cc(C(F)(F)F)c3)CC2)CC1,.,.,.,-[12.7 µM],.,.
Clc1ccc(N=c2ssnc2Cl)nc1,?,-,-,-,-,-
O=C(CCc1ccccc1)NNC(=O)c1ccccc1Br,-,-,-,28.2µM,-,-
CCN1CCN(C(=O)C2CCN(Cc3nc(-c4cccc(Cl)c4)oc3C)CC2)CC1,.,-,-,?,-,-
COc1ccc(CNS(=O)(=O)c2ccc(-n3cnnn3)c(OC)c2)cc1,.,-,-,50.1µM,-,-
Cc1cccc2sc(NC(=O)Cn3cccc3)nc12,-,?,-,44.7µM,-,?
CCOc1cc(/C=C2/C(=O)N(c3ccccc3)N=C2C)ccc1OC(=O)c1cccs1,?,?,-,40µM,.,50µM
Cc1ccc2cc(C(c3nnnn3C(C)(C)C)N3CCCC3)c(=O)[nH]c2c1C (stereo not given),-,.,.,32µM,.,-
Cc1c(C)n(C)c2ccc(C(=O)NCCCN3CCCCC3C)cc12 (stereo not given),.,?,-,-,-,?
CCOc1ccc(CNS(=O)(=O)c2cc3c(cc2C)NC(=O)CO3)cc1,.,-,-,-,.,-
Cc1ccc(S(=O)(=O)NC(C)C(=O)Nc2ccc3c(c2)OCO3)cc1 (stereo not given),.,-,-,50.1µM,-,-
Cc1c(Cl)cccc1NC(=O)CSc1nc(=O)n(CCN2CCOCC2)c2c1CCC2,.,-,-,-,.,-
O=S(=O)(c1cccc(-c2nnco2)c1)N1CCOCC1,-,-,-,-,-,-
O=C(Cc1ccccc1)Nn1c(O)c(/C=C2\C=Nc3ccccc32)sc1=S,-,-,-,-,-,-
CCOCCCn1cc(C(=O)c2cc(Br)ccc2O)cc(C#N)c1=O,.,-,-,-,-,56µM
COc1ccc2nc(NC(=S)N(C)C)sc2c1,.,25µM,?,1.4µM,?,?
O=S(=O)(c1ccc(Br)cc1)N1CCN(c2nc(-c3cccs3)nc3ccccc23)CC1,.,-,-,.,.,.
O=C(COc1ccc(F)cc1)Nc1nnc(SCc2cc(=O)n3ccccc3n2)s1,.,-,-,-,.,-
CS(=O)(=O)N(CC(=O)N1CCN(c2ccccc2)CC1)C1CCCCC1,-,50µM,-,-,-,-
CC(NC(=O)c1ccco1)C1COc2ccccc2O1 (stereo not given),.,56.2µM,-,25.1µM,?,50.1µM
SMILES,L3MBTL1 inh,JMJD2A Tudor inh,HP1b chromo inh,G9a block,PI5P4K alpha inh,BAZ2B block
COc1ccc(S(=O)(=O)c2c(Nc3ccccc3F)sc(C(=O)c3cccc(OC)c3)c2N)cc1,.,?,-,-,.,-
Cc1ccc(S(=O)(=O)N2CCc3ccccc3C2CC(=O)O)cc1 (stereo not given),-,-,-,79µM,-,-
O=C(Oc1ccccc1)N1CCC[C@@]2(CCN(c3ncccn3)C2)C1,.,.,.,-[12.7 µM],.,.
CCCN(C(=O)COC(=O)c1cc(CC)c(C)s1)c1c(N)n(Cc2ccccc2)c(=O)[nH]c1=O,?,-,-,50µM,?,?
C#CCSc1nccc(-c2nn(-c3ccc(C)cc3)ccc2=O)n1,.,79µM,?,-[12.7 µM],-,-
O=C(O)CCCCCN1C(=O)/C(=C\c2cn(-c3ccccc3)nc2-c2cccs2)SC1=S,?,40µM,-,16µM,-,13µM
Cc1ccc(-c2nnc(Nc3ccc(O)cc3)c3ccccc23)cc1S(=O)(=O)N1CCN(C)CC1,.,-,-,-,.,-
CC1(C)Cc2ccccc2C(NNC(=O)c2ccccc2)=N1,.,-,-,-,-,-
Nc1nc2c(s1)COc1ccccc1-2,-,-,?,32µM,-,-
